# Source: PubChem BioAssay (EPA / NIEHS)
# Results filed as inconclusive are left out. Calls of active or inactive are those of the source. Rule for the calls: active = hit-call score of the fitted dose curve at least 0.9, where 1 is the maximum; inconclusive = response in the unintended direction; inactive = score below 0.9.
# Biological target: human Vitamin D Receptor (VDR), VDR (gene 7421) (UniProt P11473)
# Experiment: ATG_VDR_TRANS: Attagene TRANS-FACTORIAL HepG2 Assay for human Vitamin D Receptor (VDR) (AID 2283022)
# Experimental: ATG_TRANS is a cell-based, multiplexed-readout assay that uses HepG2, a human liver cell line, with measurements taken at 24 hours after chemical dosing in a 24-well plate.ATG_VDR_TRANS is one of 30 assay component(s) measured or calculated from the ATG_TRANS assay. It is designed to make measurements of mRNA induction, a form of inducible reporter, as detected with fluorescence intensity signals by Reverse transcription polymerase chain reaction (RT-PCR) and Capillary electrophoresis technology.Data from the assay component ATG_VDR_TRANS was analyzed into 1 assay endpoint. This assay endpoint, ATG_VDR_TRANS, was analyzed in the positive analysis fitting direction relative to DMSO as the negative control and baseline of activity. Using a type of inducible reporter, measures of mRNA for gain-of-signal activity can be used to understand the reporter gene at the transcription factor-level as they relate to the gene VDR. Furthermore, this assay endpoint can be referred to as a primary readout, because this assay has produced multiple assay endpoints where this one serves a reporter gene function. To generalize the intended target to other relatable targets, this assay endpoint is annotated to the nuclear receptor intended target family, where the subfamily is non-steroidal.
# Human liver HepG2 cells are transiently transfected with multiple reporter transcription units (MRTUs) in 6-well plates using FuGene 6 reagent (Roche; 3 ml FuGene/1 mg DNA). The MRTU constructs are regulated by a cis-regulating element (promoter). […] A major difference between the CIS and TRANS system is that in CIS activities of endogenous TFs are measured, whereas the TRANS assay evaluates changes in activities of exogenous, chimeric NR-Gal4 proteins. […] At the end of 24 hour incubation, total RNA was isolated using TriZol reagent (Invitrogen). The isolated RNA is then reverse-transcribed using oligo(dT) primer and Mo-MLV reverse transcriptase (Invitrogen) with DNAse I (Ambion) treatment for 30 min. The one-tenth of the produced cDNA was amplified by PCR using Taq DNA polymerase (Invitrogen) and two reporter sequence-specific primers. The PCR products were fluorescently labeled by primer extension with 6-arboxyfluorescein (6-FAM) 5'-labeled reporter sequence-specific primer (2 min at 95 C, 20 s at 68 C and 10 min at 72 C) and these products were digested with 5U of HpaI (New England Biolabs) for 2h at 37 C. The fragments were purified using Qiaquick PCR columns (Qiagen), analyzed on an ABI 3130xL genetic analyzer (Applied Biosystems) with peak positions identified by using a set of X-rhodamine (ROX)-labeled MapMarker1000 molecular weight standards (BioVentures). The raw capillary electrophoresis data was processed using Attagraph software (Attagene).
# human Vitamin D Receptor (VDR), VDR (gene 7421), sequence (P11473 whole entry, looked up): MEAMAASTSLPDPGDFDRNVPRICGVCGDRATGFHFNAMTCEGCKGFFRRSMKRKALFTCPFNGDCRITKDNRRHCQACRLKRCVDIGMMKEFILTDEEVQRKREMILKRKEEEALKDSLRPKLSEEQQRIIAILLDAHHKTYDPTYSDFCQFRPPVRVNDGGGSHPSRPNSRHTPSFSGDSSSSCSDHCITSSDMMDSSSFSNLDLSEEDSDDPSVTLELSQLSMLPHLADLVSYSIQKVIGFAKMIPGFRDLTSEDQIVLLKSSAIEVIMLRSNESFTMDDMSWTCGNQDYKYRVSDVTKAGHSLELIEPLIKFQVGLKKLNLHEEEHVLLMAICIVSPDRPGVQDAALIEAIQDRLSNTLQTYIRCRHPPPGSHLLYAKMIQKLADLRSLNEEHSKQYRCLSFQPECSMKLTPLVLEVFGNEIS
row,Compound,outcome
1,CCCCCc1cc(O)cc(O)c1,inactive
2,C=CCc1ccc(OC(=O)Cc2ccccc2)c(OC)c1,inactive
3,ClCCCCCCCl,inactive
4,CN(N=O)c1ccccc1,inactive
5,[N-]=[N+]=CC(=O)OC[C@H](N)C(=O)O,inactive
6,O=[N+]([O-])c1ccc(Cl)cc1,inactive
7,CN(C)C(=O)C(c1ccccc1)c1ccccc1,inactive
8,O=[N+]([O-])c1cc([N+](=O)[O-])c2ccccc2c1,inactive
9,C=CC(=O)OCCO,inactive
10,CCC(=O)c1ccc(Cl)cc1,inactive
11,Oc1ccc(Cl)cc1,inactive
12,CN(C)N,inactive
13,O=S(=O)(c1ccccc1)c1ccccc1,inactive
14,c1ccc2c(c1)CCCC2,inactive
15,CC(=O)/C=C/c1ccccc1,inactive
16,CCc1cccc(C)c1N(C(=O)CCl)[C@@H](C)COC,inactive
17,Clc1ccc(-c2ccccc2)cc1,inactive
18,O=C1C(Cl)=C(Cl)C(=O)C(Cl)=C1Cl,inactive
19,Nc1c(Cl)c(Cl)c(Cl)c(Cl)c1Cl,inactive
20,Nc1ccc(Cl)c(Cl)c1,inactive

row,Compound,outcome
1,CC(C)(c1cc(Cl)c(O)c(Cl)c1)c1cc(Cl)c(O)c(Cl)c1,inactive
2,c1cc(OCC2CO2)ccc1Cc1ccc(OCC2CO2)cc1 (stereo not given),inactive
3,CCC(C)c1cc(C(C)(C)C)cc(-n2nc3ccccc3n2)c1O (stereo not given),inactive
4,C=C(Cl)CCl,inactive
5,O=C=Nc1ccccc1,inactive
6,CCC(Br)(CC)C(=O)NC(N)=O,inactive
7,CCOP(O)OCC,inactive
8,CCOC(=O)NC(=S)Nc1ccccc1NC(=S)NC(=O)OCC,inactive
9,CCOP(=O)(OCC)OCC,inactive
10,CC(C)(C)C(O)C(Oc1ccc(-c2ccccc2)cc1)n1cncn1 (stereo not given),inactive
11,CC1(C)CC(=O)CC(C)(C)N1[O],inactive
12,CC(C)COP(=O)(OCC(C)C)OCC(C)C,inactive
13,COc1cc(OC)c(OC)cc1C=O,inactive
14,O=C(NC(=O)c1c(F)cccc1F)Nc1ccc(Oc2ccc(C(F)(F)F)cc2Cl)cc1F,inactive
15,C=CC(=O)OC,inactive
16,O=CNC(N1CCN(C(NC=O)C(Cl)(Cl)Cl)CC1)C(Cl)(Cl)Cl (stereo not given),inactive
17,N#CC(c1ccccc1)c1ccccc1,inactive
18,N#Cc1cc(I)c(O)c(I)c1,inactive
19,C=CC(=O)OCCCCOC(=O)C=C,inactive
20,CCOP(=O)(OCC)Oc1ccc([N+](=O)[O-])cc1,inactive
